Each structure is given as a SMILES string.

The experiment relates to HepG2. Briefly: GSK_TCMDC: Percent inhibition of human HepG2 cell line. Test compounds present at 10uM. It is filed as functional.
With `Cc1ccc(Nc2nc3cc(Nc4ccnc(Nc5ccc(CS(C)(=O)=O)cc5)n4)ccc3o2)cc1`, the Inhibition – broadly, the relative decrease from the control value, in per cent – came to 54%.
For `COc1ccc(CNC2CCN(C)CC2)cc1-c1ccc(S(=O)(=O)NCCc2ccccn2)s1.O=C(O)C(F)(F)F` the value was 6%; for `Cl.N#Cc1ccc(CCNc2nccc(-c3cccc(CN4CCNCC4)c3)n2)cc1`, 5%.
In the case of `CC(C)c1cc2c(ccc3nc(N)nc(N)c32)o1` it was 66%; in that of `Cc1cc(-c2cccc(CNC3CCN(C)CC3)c2)ccc1S(=O)(=O)NCc1ccccc1.O=C(O)C(F)(F)F`, 53%; in that of `COc1cc(Nc2ccnc3ccc(C(F)(F)F)cc23)cc(OC)c1OC`, 15%.
For `O=C(CC1SC(N2N=C(c3cccs3)CC2c2ccccc2)=NC1=O)Nc1ccc(Cl)cc1` (stereo not given) the value was 18%; for `COc1ccc(-c2c(C(F)(F)F)nn(C)c2NC(=O)Nc2ccc(F)cc2F)cc1`, 8%.
In turn, `CN(Cc1cc(C(F)(F)F)cc(C(F)(F)F)c1)C(=O)C1CNCC1c1ccc(F)cc1.Cl` (stereo not given) yielded an Inhibition of 1%.
In the case of `O=C(Nc1ccc(CCNC2=NCCN2)cc1)Nc1ccc(CCNC2=NCCN2)cc1` it was 6%.
On to `CC[C@H](NC(=O)c1c(CCCN2CCN(c3ccccc3)CC2)c(-c2ccccc2)nc2cc(O)ccc12)c1ccccc1`, for which the Inhibition worked out at 12%.
For `CC(C)Cn1cc(C2CCN(CCN3CCC(CNC(=O)c4ccc(-c5ccc(C(F)(F)F)cc5)cc4)CC3)CC2)c2ccccc21` the value was 100%; for `O=C(NCCCCCN1CCC(c2c[nH]c3ccccc23)CC1)Nc1ccc(Br)cc1`, 24%; for `CN(C)CCOc1cc(O)c2c(c1)OC(C)(C)C=C2c1cccs1`, 29%.
In turn, `CNc1nc(N/N=C/c2cc3c(cc2[N+](=O)[O-])OCO3)nc(Nc2cccc(C(F)(F)F)c2)n1` gave an Inhibition of 0%.
The compound `CCCCCCNC(=O)C1Cc2c([nH]c3ccc(F)cc23)C2(CCN(Cc3ccccc3)CC2)N1` (stereo not given) came in with an Inhibition of 11%.
For `COc1ccc2c(=O)c(-c3ccc(OC(F)(F)F)cc3)c(C)[nH]c2c1` the value was 0%; for `COc1ccc(S(=O)(=O)N2CCC(NS(=O)(=O)c3ccc(F)cc3)CC2)cc1`, 3%.
In the case of `CCCCOC(=O)c1ccc(NC(=O)Nc2ccc(Cn3ncc(N4CCCNCC4)c(Cl)c3=O)cc2)cc1.O=C(O)C(F)(F)F` it was 2%; in that of `CNCCNCc1cccc(-c2ccc(-c3nc4cc(C(F)(F)F)ccc4[nH]3)cc2)c1.O=C(O)C(F)(F)F`, 21%.
For `CCCCCC(C)C(C)c1cc(O)c2c(c1)OC(C)(C)CC2(O)c1ccnn1C` (stereo not given) the value was 20%.
In the case of `CCc1cn2c3c(cc(C(=O)N[C@@H](Cc4ccccc4)[C@H](O)CNC4CCOCC4)cc13)N(C(C)C)S(=O)(=O)CC2.O=CO`, the Inhibition came out at 0%.
For `O=C(O)C(F)(F)F.O=S(=O)(NC1CCN(c2ccnc3cc(Cl)ccc23)C1)c1cccs1` (stereo not given) the value was 6%; for `CCCC(C)Nc1nc(C)cc(N[C@@H](CC(C)C)C(=O)NCc2ccc(C)cc2)n1.O=C(O)C(F)(F)F` (stereo not given in full), 16%; for `O=C(NC1CCCCC1)N(CCCn1ccnc1)Cc1csc(-c2ccc(CNCc3ccccc3)cc2)n1.O=C(O)C(F)(F)F`, 5%.
In the case of `CCCCOc1ccc(/C=C/c2ccc(-c3c(C)[nH]c(C)c(Cl)c3=O)s2)cc1` it was 0%.
For `CCC(Cc1cnc2nc(N)nc(N)c2n1)c1ccc(C(=O)N[C@@H](CCC(=O)O)C(=O)O)cc1` (stereo not given in full) [EDATREXATE] the value was 64%.
With `Cc1ccc(C2=NNC3(S2)C(=O)N(C)c2ccccc23)cc1` (stereo not given), the Inhibition amounted to 36%.
`Cc1cccc2nc(-c3ccc(-c4cccc(NC(=O)c5cncn5C)c4)cc3)[nH]c12` showed an Inhibition of 2%.
In the case of `O=C(O)C[C@H](NC(=O)[C@@H]1CCCN1C(=O)c1cccc(-c2ccc(Cl)c(Cl)c2)c1)C(=O)O` it was 0%.
In the case of `Cc1cc(C)c(NC(=O)N[C@H]2CCN(CCCCCNC(=O)/C=C/c3ccc(Cl)c(Cl)c3)C2)c(C)c1` it was 12%; in that of `C=C1C(C(=O)OCC)=CN(CC)c2cc(O[C@H]3CCN(C(=O)OC(C)(C)C)C3)ccc21`, 9%.
In the case of `CCN(CC)CCN(Cc1ccc(-c2ccc(C(F)(F)F)cc2)cc1)C(=O)Cn1c(CCc2cccc(F)c2F)nc(=O)c2cc(F)c(F)cc21.O=C(O)C(O)C(O)C(=O)O` it was 41%; in that of `C=CCOc1ccccc1CNCC(O)c1cc(Br)cs1` (stereo not given), 25%.
In turn, `CCc1ccc(CN2CCC(CNC(=O)c3cc(-c4ccccc4Cl)cs3)C2)cc1.O=C(O)C(F)(F)F` (stereo not given) displayed an Inhibition of 14%.
With `CCOc1ccc2[nH]c(C)cc(=NN=Cc3ccccc3F)c2c1`, the Inhibition came out at 0%.
In the case of `O=C(Cc1ccc[n+]([O-])c1)Nc1cccc(-c2cccc(-c3nc4cc(F)ccc4[nH]3)c2)c1` it was 28%; in that of `O=C(Nc1cc(Oc2ccc(O)cc2)cc([N+](=O)[O-])c1)c1cc(-c2ccc(F)cc2)no1`, 61%.
For `O=S(=O)(c1csc2ccccc12)N(CCC(O)(C(F)(F)F)C(F)(F)F)Cc1cccc(O)c1` the value was 0%; for `CC(Cc1ccc(NC(=O)c2ccc(NCCc3ccccc3)cc2)cc1)NCCc1cccc(Cl)c1.Cl` (stereo not given), 25%.
